Reference: PubChem BioAssay (NCATS)
Several values for one entry are separate records, joined by “and”; a condition that tells them apart may be missing. Identical values can stand only once. Records with an inconclusive call do not appear. Activity calls are given as the source filed them. Unless noted, calls follow the shape of the dose curve; as a rule, active = well fitted curve in the direction sought with a large enough effect; inconclusive = small, poorly fitted or top-dose-only effect, or another doubt; inactive = no such curve, though single readings can be large; an effect the other way counts as inactive or inconclusive.

How the values were obtained:
[1] = qHTS assay for environmental chemicals that activate the Aryl hydrocarbon Receptor (AhR) signaling pathway (AID 651777); conditions: 1A2-DRE human hepatoma cells, luciferase, 24 h; activation: stronger effect = higher value; also: % of control where 0% means no effect; nearly all actives have a fitted effect of over 15% in size
Summary of the method: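 Human hepatoma 1A2-DRE cells stably carrying a DRE/CYP1A2 promoter–luciferase reporter, 1,200 cells/well, exposed to compound 24 hr at 37 C. Luciferase read by One-Glo luminescence after 30 min at room temperature; increased signal marks AhR activation.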

[2] = target: Peroxisome proliferator-activated receptor alpha (Homo sapiens) (UniProt Q07869); experiment: qHTS assay for small molecule agonists of the peroxisome proliferator-activated receptor alpha (PPARalpha) signaling pathway (AID 651778); conditions: PathHunter PPARalpha complementation, chemiluminescence, 6 h; stronger effect = higher value; also: % of control where 0% means no effect
Peroxisome proliferator-activated receptor alpha (Homo sapiens), sequence (Q07869 whole entry, looked up): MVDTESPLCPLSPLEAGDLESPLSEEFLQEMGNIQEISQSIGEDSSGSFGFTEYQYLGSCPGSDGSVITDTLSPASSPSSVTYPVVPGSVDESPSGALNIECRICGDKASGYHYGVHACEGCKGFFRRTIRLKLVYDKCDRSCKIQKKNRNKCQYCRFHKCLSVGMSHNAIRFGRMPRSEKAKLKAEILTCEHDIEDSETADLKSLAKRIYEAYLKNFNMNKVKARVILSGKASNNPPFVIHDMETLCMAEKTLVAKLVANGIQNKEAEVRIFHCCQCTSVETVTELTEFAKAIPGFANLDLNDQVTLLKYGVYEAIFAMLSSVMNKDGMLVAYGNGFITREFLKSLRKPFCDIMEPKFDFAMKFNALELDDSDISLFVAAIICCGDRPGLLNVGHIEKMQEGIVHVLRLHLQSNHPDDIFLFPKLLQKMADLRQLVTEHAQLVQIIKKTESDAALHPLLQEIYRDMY
Summary of the method: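 Cells plated at 2,000/well and held overnight at 37 C, 5% CO2, then compound added by pin tool for 6 hr; after PathHunter detection reagent and 60 min at room temperature, chemiluminescence from enzyme complementation was read.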

[3] = target: Nuclear receptor ROR-gamma (Homo sapiens) (UniProt P51449); experiment: qHTS assay for small molecule antagonists of the retinoid-related orphan receptor gamma (ROR-gamma) signaling pathway (AID 651802);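 also: CHO cells with doxycycline-induced ROR-gamma expression; luciferase reporter luminescence driven by ROR response element; % is scaled to controls: 0 for no effect and ±100 for the full control effect; nearly all actives have a fitted effect of over 60% in size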
Nuclear receptor ROR-gamma (Homo sapiens), sequence (P51449 whole entry, looked up): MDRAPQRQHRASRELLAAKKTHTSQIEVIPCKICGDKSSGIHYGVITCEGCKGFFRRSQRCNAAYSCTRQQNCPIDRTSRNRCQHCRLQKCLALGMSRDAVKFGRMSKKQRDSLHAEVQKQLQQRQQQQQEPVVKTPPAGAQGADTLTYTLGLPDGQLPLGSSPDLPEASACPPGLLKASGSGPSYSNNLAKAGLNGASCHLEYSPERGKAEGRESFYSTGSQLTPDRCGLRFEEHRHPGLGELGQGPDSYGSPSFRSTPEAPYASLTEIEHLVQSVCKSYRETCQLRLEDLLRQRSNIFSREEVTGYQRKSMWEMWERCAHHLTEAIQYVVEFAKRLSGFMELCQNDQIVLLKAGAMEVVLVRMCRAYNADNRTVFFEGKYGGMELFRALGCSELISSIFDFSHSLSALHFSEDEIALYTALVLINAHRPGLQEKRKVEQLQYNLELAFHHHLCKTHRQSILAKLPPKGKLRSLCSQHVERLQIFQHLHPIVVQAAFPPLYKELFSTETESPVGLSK
Summary of the method: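 Doxycycline-induced reporter activity in engineered CHO cells (TET-inducible ROR, RORE-LUC) was measured by luminescence after 16hr compound exposure at 37C.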

[4] = target: Arylsulfatase A (Homo sapiens) (UniProt P15289); experiment: qHTS screen for enhancers of Arylsulfatase A (ASA1): LOPAC Validation Assay (AID 720538); conditions: outcome: dose series up to 57.5 µM; also: 0% is about no effect
Arylsulfatase A (Homo sapiens), sequence (P15289 whole entry, looked up): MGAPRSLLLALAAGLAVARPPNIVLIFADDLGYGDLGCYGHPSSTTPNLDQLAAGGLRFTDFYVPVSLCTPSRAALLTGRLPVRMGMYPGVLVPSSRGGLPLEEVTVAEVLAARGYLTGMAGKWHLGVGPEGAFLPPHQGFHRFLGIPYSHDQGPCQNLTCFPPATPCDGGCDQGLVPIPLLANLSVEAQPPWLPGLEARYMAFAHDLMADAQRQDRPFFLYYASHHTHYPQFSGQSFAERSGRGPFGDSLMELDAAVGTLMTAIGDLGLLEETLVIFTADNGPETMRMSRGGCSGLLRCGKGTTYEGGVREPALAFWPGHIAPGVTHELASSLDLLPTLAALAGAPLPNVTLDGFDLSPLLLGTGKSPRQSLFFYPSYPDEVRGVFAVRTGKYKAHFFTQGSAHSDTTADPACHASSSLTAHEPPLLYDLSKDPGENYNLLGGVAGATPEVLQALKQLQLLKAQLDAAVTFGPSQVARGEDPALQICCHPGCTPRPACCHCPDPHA
Summary of the method: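 Enhancer assay in patient-derived MLD fibroblasts carrying ASA-I179S: 48 h compound exposure at 37 C, then 14 h room-temperature pNCS turnover (0.5 mM final) in lysis buffer. Read by fluorescence at 525/598 nm after NaOH stop.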

[5] = qHTS for compounds that reverse cellular toxicity of Amyloid beta (A-beta) peptide in yeast: LOPAC Validation Assay (AID 720559);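 also: plate controls were DMSO for no effect and equimolar ferric chloride plus clioquinol rescue for full effect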
Summary of the method: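 Rescue of A-beta toxicity was scored as yeast growth by 600 nm absorbance after 48 hr at 30 C with compound. Normalization used DMSO (negative) and equimolar ferric chloride plus clioquinol (positive).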

[6] = qHTS for Activators of Parkin Expression: LOPAC Validation Assay (NLuc Reporter) (AID 720572;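 also: 0% = DMSO and 100% = positive control compound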)
Summary of the method: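 Cells harboring the Parkin-promoter coincidence reporter were treated for 24 h at seven concentrations. NLuc output was measured sequentially after the FLuc channel and scaled between DMSO and positive control values.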

[7] = qHTS for Activators of Parkin Expression: LOPAC Validation Assay (FLuc Reporter) (AID 720573;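 also: 0% = DMSO and 100% = positive control compounds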)
Summary of the method: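 FLuc signal from Parkin-promoter coincidence reporter neuronal cells, normalized to DMSO and positive control (100%). Cells (1,500/well) pre-incubated 24 h, then exposed to LOPAC compounds in 7-point dose response for 24 h at 37 C, 5% CO2.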

[8] = qHTS assay for small molecule agonists of the antioxidant response element (ARE) signaling pathway measured by Nrf2-dependant transcriptional activity (AID 720636; active = well fitted curve in the direction sought with a large enough effect in the repeat runs; an effect the other way counts as inactive or inconclusive; also: % of control where 0% means no effect)
Summary of the method: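 ARE-luc HepG2 cells carrying an Nrf2-responsive luciferase reporter, in medium with 1% dialyzed FBS, exposed to compound for 16 hr at 37 C, 5% CO2. Luminescence read 30 min after ONE-Glo addition.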

[9] = qHTS assay for small molecule antagonists of the retinoid-related orphan receptor gamma (ROR-gamma) signaling pathway - cell viability counter screen (AID 720652; active = well fitted curve in the direction sought with a large enough effect in the repeat runs; an effect the other way counts as inactive or inconclusive;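 also: CHO reporter cells with doxycycline-induced ROR-gamma expression; compound exposure lasted 16 hr before ATP read; % is scaled to controls: 0 for no effect and ±100 for the full control effect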)
Summary of the method: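 ATP-based viability readout in the ROR-gamma reporter CHO cells after 16 hr compound exposure under doxycycline induction.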

[10] = qHTS assay for small molecule agonists of the antioxidant response element (ARE) signaling pathway measured by Nrf2-dependant transcriptional activity - cell viability counter screen (AID 720653; active = well fitted curve in the direction sought with a large enough effect in the repeat runs; an effect the other way counts as inactive or inconclusive; also: % is scaled to controls: 0 for no effect and ±100 for the full control effect); conditions: ARE-bla HepG2 viability, CellTiter-Glo ATP luminescence, 16 h; max response: stronger effect = lower value
Summary of the method: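 ARE-bla HepG2 cells (2,000/well) rested 5 hrs at 37C/5% CO2, then exposed to compounds in DMSO for 16 hrs. Viability was read in the same wells as intracellular ATP by luminescence, 30 min at room temperature after reagent addition.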

[11] = target: T1, Hexokinase-4 (Homo sapiens) + Glucokinase regulatory protein (Homo sapiens) (UniProt P35557+Q14397); experiment: qHTS assay for inhibitors of recombinant human GCK-GKRP interaction: ADP-Glo assay (AID 743206);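 also: plate controls were DMSO plus enzyme for no effect and no enzyme for full effect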
T1 sequence (P35557 whole entry, looked up): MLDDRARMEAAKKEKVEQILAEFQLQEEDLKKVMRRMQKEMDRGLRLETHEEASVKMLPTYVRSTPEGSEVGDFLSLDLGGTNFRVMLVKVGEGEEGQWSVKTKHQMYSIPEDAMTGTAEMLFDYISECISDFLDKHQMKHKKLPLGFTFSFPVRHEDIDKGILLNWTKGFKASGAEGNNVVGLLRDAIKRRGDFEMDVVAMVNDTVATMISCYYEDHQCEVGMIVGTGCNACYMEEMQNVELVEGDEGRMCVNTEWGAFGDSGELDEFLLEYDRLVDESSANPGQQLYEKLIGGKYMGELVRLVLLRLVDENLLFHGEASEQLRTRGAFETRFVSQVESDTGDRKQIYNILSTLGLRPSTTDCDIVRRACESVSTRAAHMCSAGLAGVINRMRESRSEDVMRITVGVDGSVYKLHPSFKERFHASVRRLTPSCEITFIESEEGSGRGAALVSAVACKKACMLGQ
T1 sequence (Q14397 whole entry, looked up): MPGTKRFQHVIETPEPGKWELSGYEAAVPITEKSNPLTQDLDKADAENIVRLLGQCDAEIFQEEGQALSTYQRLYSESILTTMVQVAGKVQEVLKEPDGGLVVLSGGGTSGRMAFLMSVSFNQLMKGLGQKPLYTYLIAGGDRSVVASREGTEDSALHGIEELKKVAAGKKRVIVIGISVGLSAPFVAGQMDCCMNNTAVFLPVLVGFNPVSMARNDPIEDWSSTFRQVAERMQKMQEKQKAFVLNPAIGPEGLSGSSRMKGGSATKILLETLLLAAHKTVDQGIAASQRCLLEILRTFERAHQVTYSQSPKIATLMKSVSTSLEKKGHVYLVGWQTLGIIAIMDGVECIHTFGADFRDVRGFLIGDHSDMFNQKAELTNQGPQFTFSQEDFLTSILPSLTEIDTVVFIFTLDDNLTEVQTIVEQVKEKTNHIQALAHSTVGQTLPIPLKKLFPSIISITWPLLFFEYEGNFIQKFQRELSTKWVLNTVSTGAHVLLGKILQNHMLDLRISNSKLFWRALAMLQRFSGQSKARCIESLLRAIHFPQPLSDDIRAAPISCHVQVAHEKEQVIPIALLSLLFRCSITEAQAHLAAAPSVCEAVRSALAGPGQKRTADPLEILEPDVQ
Summary of the method: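 Pin-transferred compounds meet a 15 nM GST-GCK/15 nM FLAG-GKRP/2 uM S6P mix (dispense concentrations). ATP is then added to 0.4 mM final with 5 mM glucose, and the reaction runs 60 min at room temperature. ADP is quantified luminescently.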

[12] = target: T1, Hexokinase-4 (Homo sapiens) + Glucokinase regulatory protein (Homo sapiens); experiment: qHTS assay for inhibitors of recombinant human GCK-GKRP interaction: HTRF assay (AID 743207);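 also: 0% = DMSO with GCK present and -100% = DMSO wells lacking GCK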
Summary of the method: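 After 60 min equilibration at room temperature with anti-FLAG XL665 and anti-GST antibodies, FRET ratio (665/615 nm, excitation 320 nm) was read. Proteins: GST-GCK and FLAG-GKRP, each 5 nM, plus 2 uM S6P, pH 7.1 buffer; GCK-free wells define minimum signal.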

[13] = qHTS Assay for Identifying Gametocytocidal Compounds (AID 743244);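 also: % is scaled to controls: 0 for no effect and ±100 for the full control effect; actives lower the fluorescent signal which means gametocytes are killed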; conditions: P. falciparum 3D7 stage III-V gametocytes, alamarBlue, 72 h; max response: stronger effect = lower value
Summary of the method: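 3D7 gametocytes, stages III–V, 20,000/well; cpd 72 h, 37 °C/5% CO2; + alamarBlue 24 h; fluor. Ex 525/Em 598.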

[14] = qHTS assay for cell viability of HEK293 cells (AID 743288); conditions: ATP luminescence (CellTiter-Glo), 18 h; max response: stronger effect = lower value; also: % is scaled to controls: 0 for no effect and ±100 for the full control effect; nearly all actives have a fitted effect of over 50% in size
Summary of the method: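 Readout is luciferase-coupled ATP content (CellTiter-Glo luminescence, 30 min room temperature) as a measure of metabolically competent cells. Parental HEK293 cells were plated 5 h or more before compound addition, then treated 18 h at 37 C.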

[15] = qHTS assay for cell viability of the p53RE-bla HCT-116 cell line (AID 743292); also: % is scaled to controls: 0 for no effect and ±100 for the full control effect; nearly all actives have a fitted effect of over 55% in size
Summary of the method: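 CellSensor p53RE-bla HCT-116 cells (4,000/well) pre-incubated 5 h at 37 C, then exposed to compounds in DMSO for 16 h at 37 C. Viability read as ATP content by CellTiter-Glo luminescence after 30 min at room temperature.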

[16] = target: Tyrosine-protein kinase Yes (Homo sapiens) (UniProt P07947); experiment: qHTS for small molecule inhibitors of Yes1 kinase: Primary Screen (AID 686947); also: potency is read from the fitted curve at half-maximal effect; nearly all actives have a fitted effect of over 60% in size
Tyrosine-protein kinase Yes (Homo sapiens), sequence (P07947 whole entry, looked up): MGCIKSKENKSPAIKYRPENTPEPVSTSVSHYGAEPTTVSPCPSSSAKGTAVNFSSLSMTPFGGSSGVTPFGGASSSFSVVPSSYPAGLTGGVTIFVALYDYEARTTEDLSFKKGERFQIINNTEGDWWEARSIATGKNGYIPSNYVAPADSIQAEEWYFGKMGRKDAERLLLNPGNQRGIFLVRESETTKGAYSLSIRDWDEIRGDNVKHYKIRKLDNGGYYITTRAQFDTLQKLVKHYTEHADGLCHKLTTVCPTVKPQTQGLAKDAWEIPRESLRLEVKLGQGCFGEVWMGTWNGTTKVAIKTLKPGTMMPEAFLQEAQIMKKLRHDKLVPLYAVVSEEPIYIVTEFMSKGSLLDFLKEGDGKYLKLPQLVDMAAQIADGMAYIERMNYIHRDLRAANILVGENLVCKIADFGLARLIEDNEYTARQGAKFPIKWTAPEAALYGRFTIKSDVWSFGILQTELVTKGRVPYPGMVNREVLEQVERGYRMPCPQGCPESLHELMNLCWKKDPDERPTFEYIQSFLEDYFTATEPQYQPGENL
Summary of the method: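 In this qHTS format, inhibition is expressed relative to DMSO controls with enzyme (maximum) and without enzyme (minimum). The 60 min room-temperature reaction uses 0.1 mM ATP, with ADP detected by luminescence.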

[17] = qHTS for small molecule inhibitors of Yes1 kinase: Counter Assay (AID 686950);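 also: no kinase present so only ADP-Glo detection of a fixed ADP amount is tested; luminescence from ADP-Glo reporting ADP in a fixed ATP and ADP mixture; 0% = DMSO wells with ATP plus ADP and -100% = ATP-only wells without ADP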
Summary of the method: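 Measuring interference with ADP-Glo, the assay ran 60 min at room temperature on an ATP/ADP mix lacking enzyme. Values were normalized to ATP-plus-ADP (maximum) and ATP-only (minimum) DMSO controls.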

[18] = qHTS profiling for inhibitors of Plasmodium falciparum (3D7) proliferation (AID 743322);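 also: infected erythrocytes exposed to compound for 72 h before lysis; 100% = DMSO vehicle wells and 0% = 0.29 µM artemisinin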; conditions: P. falciparum 3D7 proliferation; at 28.7 µM (top of the series)
Summary of the method: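 Parasite DNA was quantified by SYBR Green I fluorescence (ex 485, em 535 nm) after overnight lysis in saponin/Triton buffer at room temperature. Cultures at 0.3% parasitemia and 2.5% hematocrit were first exposed to compound for 72 h at 37 C; signals were normalised to artemisinin (0.29 uM) and vehicle wells.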

[19] = qHTS profiling for inhibitors of Plasmodium falciparum (DD2) proliferation (AID 743323; call rule not given here); conditions: lower = more inhibition; at 28.7 µM (top of the series)
Summary of the method: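 Parasite proliferation measured via DNA-dye fluorescence, as uninfected erythrocytes lack DNA. Cultures at 0.3% parasitemia and 2.5% hematocrit incubated 72 h with compound; signal scaled between vehicle and 0.29 uM artemisinin wells.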

[20] = qHTS profiling for inhibitors of Plasmodium falciparum (HB3) proliferation (AID 743324); conditions: Plasmodium falciparum HB3 blood-stage proliferation; at 28.7 µM (top of the series);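 also: 100% = DMSO vehicle wells and 0% = artemisinin-treated control wells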
Summary of the method: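 SYBR Green fluorescence (485 ex/535 em) of lysed cultures, incubated overnight at room temperature in the dark, quantifies parasite DNA. Infected erythrocytes at 0.3% parasitemia and 2.5% hematocrit were exposed 72 h; values normalized to DMSO and 0.29 uM artemisinin controls.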

O=C1NC(=O)C(c2ccccc2)(c2ccccc2)N1
inactive: activation [1] -0.809% and 0.125% and -0.632% | max response [2] -3.11% and -0.24% and -0.609% | Potency [3] | outcome [4] | outcome [5] | Potency [6] | Potency [7] | Potency [8] | Potency [9] | max response [10] -13.1% and -3.11% and 0.97% | outcome [11] | outcome [12] | max response [13] -6.42% and 2.98% and 10.3% | max response [14] 6.32% and -2.27% and 1.15% | Potency [15]

O=C(O)c1cc(-c2ccccc2)nc2ccccc12
inactive: activation [1] 4.06% | max response [2] -3.44% | max response [10] -16.1% | max response [13] 4.65% and 33.8% | max response [14] -15% | Potency [15]

CC(C)[C@H](CO)Nc1nc(Nc2ccc(C(=O)O)c(Cl)c2)c2ncn(C(C)C)c2n1
35.2%: activity, percent of control [19]
inactive: outcome [17] | max response [13] 63.2%
41.8%: remaining parasite growth % (stronger effect = lower value) [18]
28.6%: remaining proliferation (% of control), lower = more inhibition [20]
active: Potency [16] 19.4 nM
